Data as given in PubChem BioAssay AID951 (NMMLSC, 2007).
About 140 (0.074%) of roughly 190,000 compounds were called active. The sample holds actives, similar compounds and a random draw of the others, so the mix is not that of the screen. Rule as the data show it: active = inhibition above about 40%.

The compounds below were run against Bcl-2-like protein 10 (Homo sapiens) (UniProt Q9HD36) (assay: Bcl-B and Bim peptide interaction disruptors – biochemical, multiplexed, human Bcl-2 family, primary screen (AID 951;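 also: 0% = tracer peptide without compound and 100% = reference inhibitor peptide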)). Conditions: bead-based flow cytometry, Bim peptide-Bcl-B binding; at 10 µM; stronger effect = higher value.
Chain of Bcl-2-like protein 10 (Homo sapiens) (Q9HD36 whole entry, looked up): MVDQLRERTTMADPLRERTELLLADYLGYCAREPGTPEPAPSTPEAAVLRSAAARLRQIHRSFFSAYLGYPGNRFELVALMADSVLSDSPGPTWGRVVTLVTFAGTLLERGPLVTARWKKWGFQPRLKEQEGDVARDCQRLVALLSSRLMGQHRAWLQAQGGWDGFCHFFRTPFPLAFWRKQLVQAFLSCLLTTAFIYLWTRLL

SMILES	inhibition
CCCCN1C(=O)c2ccc(C(=O)Nc3ccc(S(=O)(=O)N(C)C)cc3)cc2C1=O	0% (inactive)
CN(C)c1ccc(/C=N/N(Cc2ccccc2)c2ccccc2)cc1	-3% (inactive)
Cc1ccccc1NCC(=O)N/N=C\c1ccc([N+](=O)[O-])s1	-3% (inactive)
O=C(CCC1CCCN(Cc2ccc(O)c(Cl)c2)C1)NCc1ccccc1F (stereo unspecified)	-1% (inactive)
CC(NC(=O)c1cccc2ccccc12)c1ccc2c(c1)CCCC2 (stereo unspecified)	6% (inactive)
Cc1cccc(-n2c(SCC(=O)Nc3cccc(S(=O)(=O)NC4=NCCCCC4)c3)nc3ccccc3c2=O)c1C	-4% (inactive)
CC(C)C(=O)NCc1cc(-c2ccc(Cl)cc2)no1	5% (inactive)
CCOC(=O)c1oc2c(CN3CCN(CCO)CC3)c(O)c(CC)cc2c(=O)c1-c1nc2ccccc2s1	0% (inactive)
O=C(O)CC1S/C(=N\N=C/c2ccccc2O)N(c2ccc(O)cc2)C1=O (stereo unspecified)	-5% (inactive)
Cc1c(Br)c([N+](=O)[O-])nn1CC(=O)Nc1sc2c(c1C(=O)OC(C)C)CCC(C)C2 (stereo unspecified)	2% (inactive)
Cc1cccc(C(=O)N2CCC(c3nc4ccccc4s3)CC2)c1	-2% (inactive)
O=C(N/N=C/c1ccco1)c1ccc(NC(=O)C2CC2)cc1	-4% (inactive)
CSCCC(NC(=O)COc1ccccc1)C(=O)Nc1ccc(C)cc1 (stereo unspecified)	-6% (inactive)
CCOc1ccc(NC(=O)CSc2nc3ccccc3c(=O)n2Cc2cccs2)cc1	-7% (inactive)
O=C(NCC1CCCO1)C1CCN(C2CCN(C(=O)C3CCCCC3)CC2)CC1 (stereo unspecified)	0% (inactive)
CCOC(=O)N/N=C/c1cccnc1	-4% (inactive)
COc1cc(C2/C(=C(\O)c3ccc4c(c3)CC(C)O4)C(=O)C(=O)N2Cc2ccco2)ccc1O (stereo unspecified)	1% (inactive)
COc1ccc(-n2cc(CNC3CCOCC3)c(-c3cccc(F)c3)n2)cc1	-5% (inactive)
CC(OC(=O)CNS(=O)(=O)/C=C/c1ccccc1)C(=O)Nc1ccc(S(=O)(=O)N2CCCC2)cc1 (stereo unspecified)	-8% (inactive)
O=C(COC(=O)[C@H](Cc1ccccc1)NC(=O)c1cccs1)Nc1cc(F)ccc1F	-14% (inactive)
COc1ccc(C(=O)NCC(=O)N/N=C/c2ccc([N+](=O)[O-])s2)cc1OC	-2% (inactive)
COc1ccc(-c2nn(-c3ccccc3)cc2/C=C\C(=O)N2CCOCC2)cc1[N+](=O)[O-]	-1% (inactive)
Cc1ccc(C2=NN(C(=O)CSc3nc(N)cc(N)n3)C(c3ccco3)C2)cc1 (stereo unspecified)	-27% (inactive)
CCOc1ccc(NC(=O)CN(C)CC(=O)NC(C)c2ccccc2)cc1OCC (stereo unspecified)	-4% (inactive)

SMILES	inhibition
CCOC(=O)C1(C)NC(c2ccco2)C2C(=O)N(c3ccccc3)C(=O)C21 (stereo unspecified)	-1% (inactive)
C=CCc1ccccc1OCC(=O)N/N=C/c1ccccc1OCC	-9% (inactive)
CCCn1nc(C(=O)Nc2ccc3nc(C)sc3c2)c2ccccc2c1=O	-7% (inactive)
Cc1ccccc1C(=O)OC1OC(=O)C(Cl)=C1Nc1ccccc1 (stereo unspecified)	-2% (inactive)
O=C(COC(=O)Cc1ccc(Br)cc1)Nc1c(F)c(F)c(F)c(F)c1F	-7% (inactive)
CC1CCc2sc(C(=O)N/N=C/C3CCCCC3)cc2C1 (stereo unspecified)	-6% (inactive)
CN(C)C(=O)N1CCNCC1	0% (inactive)
OCC1(CCOc2ccccc2)CCN(Cc2cn[nH]c2-c2ccccc2)CC1	-2% (inactive)
CCC1(CC)NC(=O)N(Cc2nc3ccccc3s2)C1=O	-3% (inactive)
CN1CCN(CCNC(=O)Nc2ccc([N+](=O)[O-])cc2)CC1	-5% (inactive)
COC(=O)c1ccc(C(NC(=O)OCc2ccccc2)/C(C)=C/[C@@H](C)C(=O)NCc2ccc(OC)c(OC)c2)cc1 (stereo partly specified)	-7% (inactive)
COc1ccccc1N1CCN(CC(=O)NC(=O)NCc2ccco2)CC1	-9% (inactive)
CCN(CC)CCNC(=O)c1ccc(NS(=O)(=O)c2ccc3c(c2)OCCO3)cc1	0% (inactive)
COc1ccc(N(C(=O)c2ccc(C)cc2)S(=O)(=O)c2cccs2)cc1	-6% (inactive)
Cc1nc2ccccc2n1CC(=O)N/N=C/c1cccs1	-6% (inactive)
OC(COCc1ccco1)CN1CCN(c2ccccc2)CC1 (stereo unspecified)	-4% (inactive)
Cc1cc(Cl)c(S(=O)(=O)NCCC(=O)O)cc1OCC(N)=O	-7% (inactive)
O=C(O)c1ccc(NS(=O)(=O)c2ccc3c(c2)C(=O)c2cc(S(=O)(=O)Nc4ccc(C(=O)O)cc4)ccc2-3)cc1	-6% (inactive)
COc1cc(C(=O)N[C@@H](C)C(=O)NCc2ccco2)cc(OC)c1OC	1% (inactive)
N=C1C(c2nc3ccccc3[nH]2)=C(O)CN1NC(=O)c1c[nH]c2ccccc12	-2% (inactive)
CCC(CC)C(=O)N1CCN(c2cccc(C)c2C)CC1	0% (inactive)
Cc1ccc2nc(Nc3ncc4c(n3)CC(C)(C)CC4=O)nc(C)c2c1	-1% (inactive)
O=C(CC1NCCc2ccccc21)Nc1cccc(Cl)c1 (stereo unspecified)	-1% (inactive)
O=C(CNC(c1ccccc1)c1ccccc1)Nc1ccc(F)cc1	-8% (inactive)

SMILES	inhibition
Cc1cccc(C(=O)OC(C)CN2CCN(C)CC2)c1 (stereo unspecified)	-4% (inactive)
CC(Cc1cccs1)NC(=O)c1cccc(Cl)c1 (stereo unspecified)	-4% (inactive)
O=C(Nc1ccc(F)cc1)C1CCN(C(=O)c2ccc([N+](=O)[O-])cc2)CC1	6% (inactive)
CC(=O)NC(CC(=O)O)c1ccc(F)cc1 (stereo unspecified)	-4% (inactive)
CCOc1ccccc1/C=N/NC(=O)CNC(=O)COc1ccccc1	74% (active)
COc1cccc(-c2ccc(C#N)c(SCC(=O)NCCc3ccc(Cl)cc3)n2)c1	-12% (inactive)
CC(C)NC(=O)/C(C#N)=C\c1ccc(N(C)C)c(Br)c1	-2% (inactive)
NS(=O)(=O)c1ccc(NC(=S)Nc2ccc(Br)c(Cl)c2)cc1	-9% (inactive)
CC(C)NC(=O)c1ccc(Cl)cc1Cl	-2% (inactive)
COC(C(=O)NCc1ccccc1C)c1ccccc1 (stereo unspecified)	-11% (inactive)
CCNC(=O)COC(=O)CCNC(=O)c1cccc(C)c1	-4% (inactive)
Cc1cc(C(=O)N/N=C/c2ccc(O)c([N+](=O)[O-])c2)c(C)n1-c1ccc(F)cc1	10% (inactive)
O=[N+]([O-])c1ccc(N/N=C2/CCCCC2c2ccccn2)c([N+](=O)[O-])c1 (stereo unspecified)	-11% (inactive)
C/C(=N/NC(=O)CSc1ccccn1)c1ccc([N+](=O)[O-])cc1	-2% (inactive)
COCCN(Cc1nc(-c2ccc(C(F)(F)F)cc2)no1)C(C)C	-5% (inactive)
Cc1ccccc1-n1nc(SCC(=O)O)sc1=S	43% (active)
CS(=O)(=O)c1ccc2nc(NC(=O)c3ccc(Cl)nc3)sc2c1	-2% (inactive)
CCn1cc(C(=O)NCCCN2CCCCCC2)c(=O)c2cc(S(=O)(=O)N3CCc4ccccc4C3)ccc21	-12% (inactive)
O=c1c(-c2ccccc2)cnc2n1CCS2	-2% (inactive)
O=C(Nc1ccc(Br)cn1)c1ccc([N+](=O)[O-])cc1Cl	-6% (inactive)
O=C(C(Cl)Cl)N1CCN(c2ccccn2)CC1	-1% (inactive)
O=C(Nn1cnc2ccccc2c1=O)c1ccc([N+](=O)[O-])cc1Cl	0% (inactive)
O=C(CN1C(=O)NC2(CCCCCC2)C1=O)NCc1cccs1	-1% (inactive)
CCSC1=NCCN1C(=O)c1ccc(S(=O)(=O)N(CC)CC)cc1	-5% (inactive)

SMILES	inhibition
Nc1nnnn1CC(=O)N/N=C/c1ccc(-c2cccc(Cl)c2)o1	-4% (inactive)
Cc1ccc(C)c(NC(=O)CSc2nc3c(oc4ccccc43)c(=O)n2-c2ccccc2)c1	-6% (inactive)
Cc1c(C(=O)NC(=S)NCc2cccnc2)oc2ccccc12	-9% (inactive)
Cc1ccccc1NC(=O)CSC1=NCCN1	-6% (inactive)
O=C(NCCCn1ccnc1)C(=O)c1cn(CC(=O)N2CCCCCC2)c2ccccc12	0% (inactive)
CC(C)(C)c1ccc(/C=C2\SC(=O)N=C2N)cc1	-3% (inactive)
O=C(NNC(=S)NCCCN1CCOCC1)c1ccncc1	-2% (inactive)
S=c1nc(C23CC4CC(CC(C4)C2)C3)nc2sccn12	2% (inactive)
Cc1ccc(C(C)NC(=O)Cn2nc(C)c([N+](=O)[O-])c2C)cc1 (stereo unspecified)	-3% (inactive)
CCN(CCn1cccn1)Cc1cn[nH]c1-c1ccc(OC)cc1F	-4% (inactive)
Cn1ncc2c(NNC(=O)Cc3cccc4ccccc34)ncnc21	-3% (inactive)
CCCCN(CC(=O)NC(C)(C)C)C(=O)C(=O)Nc1ccc2c(c1)OCCO2	1% (inactive)
CCOCC(=O)Nc1ncc(S(=O)(=O)c2ccc([N+](=O)[O-])cc2)s1	3% (inactive)
Cc1cc(N2CCOCC2)nc2ccc(NC(=S)N3CCN(Cc4ccccc4)CC3)cc12	-4% (inactive)
CC(=O)c1ccccc1NC(=O)CC1(CC(=O)O)CCCCC1	-1% (inactive)
O=C1N(c2ccc(Cl)cc2)C(c2ccc(Cl)cc2)N2CCCN12 (stereo unspecified)	-11% (inactive)
CC(C)(C)NC(=O)COC(=O)c1cc(Cl)ccc1[N+](=O)[O-]	0% (inactive)
COc1ccc(C(CC(=O)Nc2ccc(C)cc2)NC(=O)C(F)(F)F)cc1 (stereo unspecified)	-9% (inactive)
CCN(CC)P(=O)(Nc1ccc(SC(F)F)cc1)c1ccc(N(C)C)cc1NC(=O)c1ccco1 (stereo unspecified)	1% (inactive)
Cc1cccc(NC(=S)N2CCCC(c3nc4ccccc4[nH]3)C2)c1 (stereo unspecified)	-14% (inactive)
CCOc1ccc2nc(NC(=O)c3cc([N+](=O)[O-])ccc3N3CCOCC3)sc2c1	-3% (inactive)
CS(=O)(=O)Nc1cccc(-c2cn3ccccc3n2)c1	-2% (inactive)
Fc1ccccc1N=C1Nc2cccc3cccc1c23	-4% (inactive)
O=C(COC(=O)CNC(=O)c1ccccc1F)NCC(F)(F)F	-5% (inactive)
